PubChem BioAssay
Active and inactive are the calls of the source.

Assays:
[1] = small molecules captured by biotinylated probe aFSTL3 – biochemical, small-molecule microarray, fluorescence 635/667, stem cell growth factor project, primary screen (AID 1064); conditions: higher = more signal;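 note: measures binding of the biotinylated anti-FSTL3 antibody to printed compounds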
[2] = binders from COS7 lysate, DM2A8 probe, primary screen, torsin A project, cell lysate, small-molecule microarray, fluorescence 635/667 (AID 1065); conditions: higher = more signal, COS7 lysate expressing mutant human TOR1A
[3] = small molecules captured by biotinylated probe aFGF2 – biochemical, small-molecule microarray, fluorescence 635/667, stem cell growth factor project, primary screen (AID 1067); conditions: higher = more signal;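 note: measures binding of biotinylated aFGF2 protein to printed compounds on slides; z-score merges feature fluorescence and signal-to-noise across triplicate slides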
[4] = small molecules captured by biotinylated probe aFGF10 – biochemical, small-molecule microarray, fluorescence 635/667, stem cell growth factor project, primary screen (AID 1071); conditions: higher = more signal;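 note: score merges 667 nm spot intensity and signal to noise from triplicate slides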
[5] = target: Neurogenic locus notch homolog protein 2 (Homo sapiens) (UniProt Q04721); assay: small molecules binding Notch2 protein – biochemical, small-molecule microarray, 635 nm fluorescence, stem cell growth factors, primary screen (AID 1073); conditions: higher = more signal
[6] = target: Pro-neuregulin-1, membrane-bound isoform (Homo sapiens) (UniProt Q02297); assay: small molecules binding neuregulin-1 protein – biochemical, small-molecule microarray, fluorescence 635/667, psychiatric disease protein project, primary screen (AID 1075); conditions: NRG1 binding, 635 nm fluorescence, higher = more signal;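 note: score combines 667 nm spot fluorescence with signal to noise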
[7] = test system: Neuregulin-1 EGF-like domain; assay: small molecules binding NRG1 EGF domain – biochemical, small-molecule microarray, 635 nm fluorescence, primary screen (AID 1081); conditions: higher = more signal;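 note: binding of the protein to compounds printed on small-molecule microarray slides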
[8] = FRG1 expression reporter modulators in myotubes – cell-based, C2C12 myotubes, firefly/Renilla luciferase, luminescence, FRG1 inhibition for FSHD, primary screen (AID 1084); conditions: FRG1 promoter luciferase, higher = more signal, called active from +8 up or from −8 down
[9] = small molecules captured by biotinylated probe aFST – biochemical, small-molecule microarray, fluorescence 635/667, stem cell growth factor project, primary screen (AID 1086); conditions: higher = more signal;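 note: score merges 667 nm fluorescence with signal-to-noise of each printed compound spot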
[10] = binders of probe aHhip on microarray, primary screen, stem cell growth factor project, biochemical, small-molecule microarray, fluorescence 635/667 (AID 1087); conditions: higher = more signal;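 note: score merges spot fluorescence at 667nm with spot signal to noise ratio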

Pro-neuregulin-1, membrane-bound isoform (Homo sapiens), sequence (Q02297 whole entry, looked up, the tested form may be a part, canonical isoform): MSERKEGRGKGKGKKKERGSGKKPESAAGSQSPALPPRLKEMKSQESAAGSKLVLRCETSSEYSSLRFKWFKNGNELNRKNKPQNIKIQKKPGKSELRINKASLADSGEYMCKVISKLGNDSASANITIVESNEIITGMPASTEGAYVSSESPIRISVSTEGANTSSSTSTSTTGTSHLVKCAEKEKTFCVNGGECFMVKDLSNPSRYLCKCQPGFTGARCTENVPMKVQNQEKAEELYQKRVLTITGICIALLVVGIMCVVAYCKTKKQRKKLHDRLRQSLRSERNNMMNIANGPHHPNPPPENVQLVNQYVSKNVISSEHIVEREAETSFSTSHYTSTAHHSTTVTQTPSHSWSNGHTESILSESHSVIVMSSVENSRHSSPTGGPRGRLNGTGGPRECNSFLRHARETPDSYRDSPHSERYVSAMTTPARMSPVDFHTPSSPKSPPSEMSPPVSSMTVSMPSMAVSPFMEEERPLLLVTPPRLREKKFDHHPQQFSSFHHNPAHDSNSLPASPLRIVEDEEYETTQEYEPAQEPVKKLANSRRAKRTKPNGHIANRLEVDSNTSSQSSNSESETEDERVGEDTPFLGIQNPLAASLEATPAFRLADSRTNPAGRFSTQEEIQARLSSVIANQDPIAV
Neurogenic locus notch homolog protein 2 (Homo sapiens), sequence (Q04721 whole entry, looked up, canonical isoform): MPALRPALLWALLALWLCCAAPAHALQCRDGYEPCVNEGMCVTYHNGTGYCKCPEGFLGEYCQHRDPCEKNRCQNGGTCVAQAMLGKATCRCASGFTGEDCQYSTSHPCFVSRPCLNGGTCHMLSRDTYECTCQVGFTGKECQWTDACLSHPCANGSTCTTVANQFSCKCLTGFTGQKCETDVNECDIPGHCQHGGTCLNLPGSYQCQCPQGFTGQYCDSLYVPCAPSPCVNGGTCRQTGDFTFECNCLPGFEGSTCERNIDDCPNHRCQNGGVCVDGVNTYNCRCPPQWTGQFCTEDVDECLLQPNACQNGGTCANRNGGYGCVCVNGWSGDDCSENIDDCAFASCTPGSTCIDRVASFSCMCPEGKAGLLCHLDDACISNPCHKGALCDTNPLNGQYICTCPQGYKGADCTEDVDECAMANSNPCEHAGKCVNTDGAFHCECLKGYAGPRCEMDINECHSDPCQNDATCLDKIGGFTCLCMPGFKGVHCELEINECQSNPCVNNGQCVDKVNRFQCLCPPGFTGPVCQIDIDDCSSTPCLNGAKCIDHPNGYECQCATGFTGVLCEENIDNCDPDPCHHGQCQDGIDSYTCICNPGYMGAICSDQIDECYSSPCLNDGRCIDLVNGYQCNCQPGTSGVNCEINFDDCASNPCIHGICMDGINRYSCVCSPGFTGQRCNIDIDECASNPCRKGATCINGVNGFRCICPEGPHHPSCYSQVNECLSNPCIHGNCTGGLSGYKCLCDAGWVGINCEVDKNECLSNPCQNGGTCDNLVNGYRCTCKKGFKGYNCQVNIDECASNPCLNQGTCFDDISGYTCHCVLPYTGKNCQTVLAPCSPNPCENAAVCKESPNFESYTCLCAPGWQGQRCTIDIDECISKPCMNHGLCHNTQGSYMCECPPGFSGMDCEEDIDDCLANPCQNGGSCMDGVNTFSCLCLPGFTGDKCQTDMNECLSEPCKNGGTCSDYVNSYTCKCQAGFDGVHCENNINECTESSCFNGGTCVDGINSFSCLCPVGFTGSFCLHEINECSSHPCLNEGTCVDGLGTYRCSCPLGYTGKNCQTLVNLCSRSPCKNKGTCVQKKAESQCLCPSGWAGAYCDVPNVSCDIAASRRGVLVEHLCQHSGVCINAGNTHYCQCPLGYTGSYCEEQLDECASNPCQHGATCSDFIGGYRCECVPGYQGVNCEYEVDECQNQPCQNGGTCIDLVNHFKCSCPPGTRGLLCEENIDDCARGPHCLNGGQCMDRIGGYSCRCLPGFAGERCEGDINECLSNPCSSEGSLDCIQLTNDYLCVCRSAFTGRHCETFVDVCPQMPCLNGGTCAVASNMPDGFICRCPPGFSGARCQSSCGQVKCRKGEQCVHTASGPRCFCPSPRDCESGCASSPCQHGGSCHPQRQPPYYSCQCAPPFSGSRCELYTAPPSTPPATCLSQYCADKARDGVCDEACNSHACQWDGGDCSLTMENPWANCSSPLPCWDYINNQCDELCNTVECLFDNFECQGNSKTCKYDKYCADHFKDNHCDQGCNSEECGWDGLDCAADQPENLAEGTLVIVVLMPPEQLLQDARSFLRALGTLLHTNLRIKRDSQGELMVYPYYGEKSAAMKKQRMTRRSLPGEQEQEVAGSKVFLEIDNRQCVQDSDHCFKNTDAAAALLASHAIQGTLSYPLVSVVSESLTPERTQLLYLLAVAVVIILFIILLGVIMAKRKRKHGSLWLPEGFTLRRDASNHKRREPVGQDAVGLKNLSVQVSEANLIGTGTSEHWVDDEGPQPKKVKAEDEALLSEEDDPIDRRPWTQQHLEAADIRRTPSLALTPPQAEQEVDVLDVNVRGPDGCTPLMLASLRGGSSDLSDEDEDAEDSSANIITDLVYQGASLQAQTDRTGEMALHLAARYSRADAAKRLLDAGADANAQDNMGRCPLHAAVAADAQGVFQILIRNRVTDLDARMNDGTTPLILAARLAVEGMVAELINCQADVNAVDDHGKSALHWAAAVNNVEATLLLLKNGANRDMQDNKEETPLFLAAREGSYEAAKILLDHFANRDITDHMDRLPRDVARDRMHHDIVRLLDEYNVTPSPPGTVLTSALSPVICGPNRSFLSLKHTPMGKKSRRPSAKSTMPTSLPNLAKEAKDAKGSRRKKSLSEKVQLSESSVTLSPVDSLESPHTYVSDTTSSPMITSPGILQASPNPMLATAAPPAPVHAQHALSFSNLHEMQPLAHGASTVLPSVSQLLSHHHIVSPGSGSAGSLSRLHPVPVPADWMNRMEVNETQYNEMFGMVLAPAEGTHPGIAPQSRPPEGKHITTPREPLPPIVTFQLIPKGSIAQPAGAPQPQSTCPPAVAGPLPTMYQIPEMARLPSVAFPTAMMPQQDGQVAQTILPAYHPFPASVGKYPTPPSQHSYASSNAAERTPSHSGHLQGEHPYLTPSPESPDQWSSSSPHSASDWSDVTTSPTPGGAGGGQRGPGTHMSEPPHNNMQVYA

Compound | composite z-score [1] | composite z-score [2] | composite z-score [3] | composite z-score [4] | composite z-score [5] | composite z-score [6] | composite z-score [7] | z-score [8] | composite z-score [9] | composite z-score [10]
CN(C)C(=O)[C@]1(Cc2ccccc2N=[N+]=[N-])N=C(c2ccc(OCCCO)cc2)O[C@@H]1c1ccccc1CN=[N+]=[N-] | -0.144 | 0.937 | 0.122 | 0.794 | 1.51 | 1.8 | 1.19 | 0.643 (inactive) | 0.745 | -0.0994
COc1ccc(C(=O)Nc2ccc(CN3C(=O)[C@]4(O[C@H](CCn5cc([C@H](O)c6ccccc6)nn5)[C@@H]([Si](C)(C)c5ccc(OC)cc5)[C@@H]4C)c4ccccc43)cc2)cc1 | 0.804 | 0.0963 | -0.172 | -0.161 | -0.284 | 0.178 | 0.923 | -0.855 (inactive) | 0.198 | -0.0994
COc1cc(C(O)C2C=CC3C(=O)NC(=O)C3N2Nc2ccc(Cl)cc2Cl)cc(OC)c1OC (stereo not given) | 0.223 | -1.1 | 0.0461 | 0.476 | 1.63 | 1.72 | 1.21 | 1.15 (inactive) | 1.7 | 0.203
O=C1C[C@@](C(=O)NCc2ccccc2)(c2ccc([N+](=O)[O-])cc2)[C@@H](c2ccc(CO)cc2I)N1C1CCCCC1 | 1.95 | 0.379 | 0.347 | 0.352 | 1.08 | 0.819 | 1.29 | -0.524 (inactive) | 1.3 | 0.368
CCOC(=O)C1=CC[C@@H](c2ccc(N(CC)CC)cc2)N(S(=O)(=O)c2ccc(C)cc2)[C@H]1c1ccc([N+](=O)[O-])cc1 | 0.709 | -0.346 | -0.0336 | -0.865 | -0.398 | 0.722 | 0.722 | -0.162 (inactive) | 0.0676 | -0.0237
Cc1cc(C)c(C(O)C2C=CC3C(=O)N(c4ccccc4)C(=O)C3N2Nc2ccc([N+](=O)[O-])cc2)c(C)c1 (stereo not given) | 0.0096 | 0.129 | 0.0748 | 0.453 | 1.68 | 1.9 | 1.36 | -0.625 (inactive) | 1.51 | -0.223
C=C(CCCC)/C(=C/C[C@@H](OC(=O)c1ccncc1)c1ccccc1OCCO)c1cc(C(=O)OC)ccc1OC | -0.256 | 0.815 | -0.0628 | 0.173 | 0.791 | 1.17 | 1.2 | 0.488 (inactive) | -0.242 | -0.0296
CCCC[C@H]1OB(O)C[C@H]2C1=C(COc1ccccc1)Cn1c(=O)n(-c3ccccc3)c(=O)n12 | -0.211 | 0.556 | -0.145 | 0.279 | 0.403 | 1.01 | 0.77 | -0.971 (inactive) | 0.415 | -0.164
COc1cc2c(cc1OC)CN(C(=O)[C@@H]1[C@H]3C(=O)O[C@H](c4ccccc4)[C@H](c4ccccc4)N3[C@H](c3ccc(O)cc3)[C@@]13C(=O)Nc1ccc(C#CCNC(N)=O)cc13)CC2 | -0.133 | -0.121 | -0.0616 | 0.411 | 0.578 | 0.559 | 0.544 | 0.238 (inactive) | 0.75 | -0.0994
N#Cc1ccc(NN2C(C(O)c3ccccc3)C=CC3C(=O)N(c4ccccc4)C(=O)C32)cc1 (stereo not given) | 0.0243 | -0.0347 | 0.111 | 0.379 | 0.639 | 1.15 | 1.09 | 0.474 (inactive) | 0.64 | -0.151
COCC(=C=CC[C@@H](O)c1ccccc1OCCO)C[C@@H](O)c1ccccn1 | -0.304 | 0.663 | -0.0775 | 0.159 | 0.12 | 1.21 | 1.2 | -0.0964 (inactive) | -0.0376 | 0.0156
O=C(C=C(CC(O)c1cccc(Cl)c1)OCCF)OCCF (stereo not given) | 0.876 | -0.824 | -0.154 | -0.694 | -1.02 | -0.0066 | -0.19 | -4.54 (inactive) | 0.0462 | 0.0596
CCOC(=O)C[C@H]1[C@H](OC(=O)c2ccc(C(=O)c3ccccc3)cc2)[C@@H](NC(=O)C2CCCCC2)c2cc(OCCCO)ccc2N1C(=O)Cc1ccc(OC)cc1 | 0.644 | 0.673 | 0.0007 | 0.348 | 0.376 | 0.556 | 0.207 | -1.01 (inactive) | 0.757 | 0.295
C=CCOc1ccc([C@@H]2CC=C(C(=O)OCC)[C@H](c3cccc(Br)c3)N2S(=O)(=O)c2ccc(C)cc2)cc1 | 0.474 | -0.229 | -0.0901 | -0.0763 | -0.672 | 0.866 | 0.0455 | -4.03 (inactive) | 0.176 | -0.3
CCOC(=O)C1=CC[C@@H](c2ccccc2)N(S(=O)(=O)c2ccc(C)cc2)[C@H]1C=C(C)C | -0.259 | 0.644 | 0.119 | 0.831 | 1.46 | 0.944 | 0.957 | -2.39 (inactive) | 1.58 | -0.199
CC(C)(C)N1CC=CC23O[C@@H]4C=CCCOC(=O)C4[C@H]2C(=O)N(CCCO)[C@@H]3C1=O (stereo not given in full) | 0.248 | -0.527 | -0.181 | -0.642 | -1.5 | -0.509 | -0.174 | 0.489 (inactive) | -0.383 | -0.0994
C[N+](C)(C)CCCC[C@@H]1NC(=O)[C@@H]2C[C@H](C(=O)O)[C@H](c3cccc(OCCO)c3)N2C1=O | 0.846 | 0.0439 | -0.179 | -0.372 | -0.821 | -0.0567 | 1.1 | -0.112 (inactive) | -0.184 | -0.245
NC(=O)NCC#Cc1ccc2c(c1)[C@]1(C(=O)N2)[C@H](c2ccc(O)cc2)N2[C@H](c3ccccc3)[C@H](c3ccccc3)OC(=O)[C@H]2[C@@H]1C(N)=O | 0.373 | -1.07 | -0.0925 | -0.568 | -0.847 | -0.283 | 0.266 | -1.07 (inactive) | -0.139 | 0.202
CCCCCCCCCCC(O)C1C=CC2C(=O)NC(=O)C2N1Nc1ccccn1 (stereo not given) | 0.444 | -1.14 | -0.0899 | -0.417 | 0.439 | 1 | 0.852 | 1.06 (inactive) | 0.0124 | -0.236
COCCCNC(=O)[C@@]1(Cc2ccccc2I)c2ccccc2C(=O)N(Cc2ccccc2Cl)[C@H]1c1ccc(CO)cc1 | -0.196 | 0.229 | -0.0686 | 0.293 | 0.153 | 1.3 | 1.13 | -1.21 (inactive) | -0.211 | -0.156
C=CCC(OC(C)=O)[C@@H]1[C@@H](N(Cc2ccc(-c3ccccc3)cc2)C(=O)Cc2ccc(OC)cc2)c2cc(OCCCO)ccc2N1C(=O)c1ccc(-c2ccccc2)cc1 (stereo not given in full) | -0.0141 | 0.253 | -0.0158 | -0.0965 | -0.137 | 0.275 | 0.0056 | -1.24 (inactive) | 0.0321 | 0.259
COc1ccc([Si](C)(C)[C@@H]2[C@@H](CCO)O[C@]3(C(=O)N(Cc4ccccc4)c4ccc(N5C(=O)COc6ccccc65)cc43)[C@H]2C)cc1 | -0.169 | 0.217 | -0.0973 | 0.2 | 0.128 | 0.666 | 1.05 | -0.409 (inactive) | 0.17 | -0.0994
CCOc1cc(C(O)C2C=CC3C(=O)NC(=O)C3N2Nc2ccccn2)ccc1O (stereo not given) | -0.373 | 0.123 | -0.0094 | 0.458 | 0.257 | 0.18 | 0.117 | -0.027 (inactive) | 0.0771 | -0.132
C=CCN1C(=O)[C@@]2(O[C@@H](CCO)[C@H]([Si](C)(C)c3ccc(OC)cc3)[C@H]2C)c2cc(NC(=O)[C@H](C)O)ccc21 | -0.0083 | 0.558 | -0.0243 | 1.03 | 0.503 | 0.915 | 1.1 | -0.737 (inactive) | 0.005 | -0.169
[N-]=[N+]=Nc1ccccc1[C@@H]1OC(c2ccc(OCCCO)cc2)=N[C@]1(CCS(=O)(=O)c1ccccc1)C(=O)NCc1ccccc1 | 0.207 | 0.599 | 0.294 | 0.655 | 1.52 | 1.9 | 1.1 | 0.271 (inactive) | 1.8 | -0.196
COc1ccc([Si](C)(C)[C@@H]2[C@@H](CCO)O[C@]3(C(=O)N(Cc4ccc(N5C(=O)c6ccccc6Oc6ccccc65)cc4)c4ccccc43)[C@H]2C)cc1 | 0.197 | -0.589 | -0.106 | -0.124 | -0.323 | 1.09 | 0.736 | -1.69 (inactive) | -0.0716 | -0.0324
C[N+](C)(C)CCCCCCNC(=O)[C@@H]1C[C@@H]2C(=O)NCC(=O)N2[C@@H]1c1ccc(O)cc1 | -0.416 | 1.27 | -0.116 | 0.391 | -0.149 | 1.51 | 1.43 | 2.8 (inactive) | 0.0022 | -0.0088
NCCCCCCNC(=O)[C@H]1C[C@H]2C(=O)N3CCC[C@H]3C(=O)N2[C@H]1c1ccc(O)cc1 | 0.185 | 0.533 | -0.029 | 0.176 | -0.45 | 1.23 | 1.22 | -0.415 (inactive) | 0.0744 | -0.184
CCCCC(=C=CC[C@H](O)c1cccc(OCCO)c1)C[C@H](O)COCc1ccccc1 | -0.0829 | 0.284 | -0.112 | 0.205 | -0.431 | -0.491 | 0.794 | -0.664 (inactive) | -0.11 | -0.28
